Values without a mark were called inactive. Records with an inconclusive call do not appear. Active and inactive are the calls of the source. Unless noted, the call rests on the fitted dose curve; in most records, active means well fitted curve in the direction sought with a large enough effect in the repeat runs; inconclusive means weak or mixed curves; inactive means no such curve, though single readings can be large; an effect the other way counts as inactive or inconclusive.

Experiment [1] in a line: qHTS assay to identify small molecule HDAC inhibitors - cell viability counter screen (AID 1259365). Further: series mostly up to about 92 µM; nearly all actives have a fitted effect of over 50% in size. The procedure, abridged: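 CellTiter-Glo luminescence (30 min, room temperature) reported viability after a 2 h compound exposure at 37 C. Cells: wild-type HCT-116, 1,500 per well, seeded the night before.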
A general note: Quantitative high-throughput screening tests each substance at several concentrations.

Experiment [2] in a line: qHTS assay to identify small molecule agonists of the sonic hedgehog signaling (Shh) pathway - cell viability counter screen (AID 1259366). Further: nearly all actives have a fitted effect of over 50% in size. The procedure, abridged:
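Cytotoxicity counter screen: CellTiter-Fluor reagent added after 23 h compound exposure, then 1 h at 37C and fluorescence read. Cells were 3T3 Gli1-Luc, seeded 2,000 per well and dosed 4 h post-plating.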

The nature of experiment [3]: qHTS assay to identify small molecule antagonists of the sonic hedgehog signaling (Shh) pathway - cell viability counter screen (AID 1259367). Further: nearly all actives have a fitted effect of over 55% in size. The method in brief: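 NIH/3T3-derived Gli1-Luc reporter cells, 2,000/well, plated 4 hr before compound addition, then stimulated with conditioned medium for 24 hr at 37C. Viability measured in the same wells by CellTiter-Fluor fluorescence, reagent added at 23 hr for 1 hr.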

The nature of experiment [4]: qHTS assay to identify small molecule antagonists of the sonic hedgehog signaling (Shh) pathway (AID 1259369; calls by dose curve; further: nearly all actives have a fitted effect of over 45% in size). The method in brief: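 NIH/3T3-derived Gli1-Luc reporter cells plated 4 h, dosed with compound, then stimulated with conditioned medium for 24 h at 37 C. Firefly luciferase luminescence read after 30 min with detection reagent at room temperature.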
Experiment [5] addresses Estrogen receptor beta (Homo sapiens) (UniProt Q92731). Briefly: qHTS assay to identify small molecule agonists of the estrogen receptor beta (ER-beta) signaling pathway (AID 1259377; active means well fitted activation curve with a large enough effect in the signal ratio in the repeat runs, not every such curve was filed as active; the % refers to the signal ratio). The method in brief:
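Ratiometric beta-lactamase FRET read-out came after 2 h substrate loading at room temperature. It followed 16 h compound treatment at 37C of GripTite HEK293T cells carrying a UAS-bla reporter, plated in 2% charcoal-stripped FBS medium.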

Experiment [6] shares this target. The experiment is described as follows: qHTS assay to identify small molecule antagonists of the estrogen receptor beta (ER-beta) signaling pathway (AID 1259378; active means well fitted inhibition curve with a large enough effect in the signal ratio in the repeat runs, not every such curve was filed as active; the % refers to the signal ratio; further: potency means the concentration at half of the fitted maximal effect). The method in brief: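 ER-beta-UAS-bla HEK293T cells in 2% charcoal-stripped FBS medium treated with compound plus 1nM final 17-beta-estradiol for 16 hr at 37C. Beta-lactamase reporter read by FRET substrate fluorescence after 2 hours at room temperature.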

Experiment [7] is described as follows: qHTS assay to identify small molecule agonists of the androgen receptor (AR) signaling pathway in the presence of an antagonist - cell viability counter screen (AID 1259379).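 Further: MDA-kb2 human breast cancer cells carrying an MMTV luciferase reporter; series mostly up to about 92 µM; nearly all actives have a fitted effect of over 25% in size.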 The procedure, abridged:
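MDA-kb2 cells (MMTV-luciferase, AR/GR), 3,000/well, 5 h attachment, then 3.0 µM nilutamide (final) and compounds at 15 concentrations. Viability by CellTiter-Fluor fluorescence after 16 h at 37 °C, 0% CO2, in the reporter wells.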

The nature of experiment [8]: qHTS assay to identify small molecule agonists of the estrogen receptor beta (ER-beta) signaling pathway - cell viability counter screen (AID 1259380). Further: nearly all actives have a fitted effect of over 30% in size. The method in brief:
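ER-beta-UAS-bla HEK293T cells in medium with 2% charcoal-stripped FBS, pre-incubated 6 hr, then treated 16 hr at 37C. Cytotoxicity read in the same wells by CellTiter-Glo luminescence after 30 min at room temperature.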

The target in experiment [9] is Androgen receptor (Homo sapiens) (UniProt P10275). Briefly: qHTS assay to identify small molecule agonists of the androgen receptor (AR) signaling pathway in the presence of an antagonist (AID 1259381; calls by dose curve; further: nearly all actives have a fitted effect of over 15% in size). The method in brief: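 MDA-kb2 cells carrying MMTV-luciferase (AR/GR responsive), 3,000 cells/well, co-treated with 3.0 uM nilutamide final. Compounds at 15 concentrations, 16 hr at 37C without CO2. Luciferase luminescence read after 30 min with ONE-Glo.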
Androgen receptor (Homo sapiens), sequence (P10275 whole entry, looked up): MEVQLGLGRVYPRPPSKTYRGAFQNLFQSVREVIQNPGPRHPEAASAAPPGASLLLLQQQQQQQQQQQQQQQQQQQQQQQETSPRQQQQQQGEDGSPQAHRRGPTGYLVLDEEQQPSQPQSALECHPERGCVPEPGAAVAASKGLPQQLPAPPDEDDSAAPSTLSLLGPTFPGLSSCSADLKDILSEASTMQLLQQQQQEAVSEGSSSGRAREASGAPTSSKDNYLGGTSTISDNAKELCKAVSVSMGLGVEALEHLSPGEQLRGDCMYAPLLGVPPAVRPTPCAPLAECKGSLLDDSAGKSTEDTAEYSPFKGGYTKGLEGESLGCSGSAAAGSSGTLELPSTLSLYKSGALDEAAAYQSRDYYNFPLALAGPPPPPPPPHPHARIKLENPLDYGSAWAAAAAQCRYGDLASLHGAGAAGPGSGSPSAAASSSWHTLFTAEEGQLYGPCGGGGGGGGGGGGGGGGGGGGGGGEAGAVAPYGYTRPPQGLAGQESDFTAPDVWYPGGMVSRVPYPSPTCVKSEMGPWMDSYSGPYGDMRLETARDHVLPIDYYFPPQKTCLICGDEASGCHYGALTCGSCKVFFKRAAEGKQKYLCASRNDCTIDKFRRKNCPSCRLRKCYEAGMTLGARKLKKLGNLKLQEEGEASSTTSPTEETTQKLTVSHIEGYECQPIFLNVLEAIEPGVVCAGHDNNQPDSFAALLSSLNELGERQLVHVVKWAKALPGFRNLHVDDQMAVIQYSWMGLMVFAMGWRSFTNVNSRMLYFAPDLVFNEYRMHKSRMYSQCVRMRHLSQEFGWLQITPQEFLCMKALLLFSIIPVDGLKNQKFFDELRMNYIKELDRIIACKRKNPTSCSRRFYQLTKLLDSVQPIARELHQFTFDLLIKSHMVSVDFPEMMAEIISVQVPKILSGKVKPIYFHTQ

A short description of experiment [10]: qHTS assay to identify small molecule antagonists of the estrogen receptor beta (ER-beta) signaling pathway - cell viability counter screen (AID 1259382). Further: series mostly up to about 92 µM; nearly all actives have a fitted effect of over 55% in size. The method in brief:
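ER-beta-UAS-bla HEK293T cells in 2% charcoal-stripped FBS medium, treated with compound plus 1 nM 17-beta-estradiol for 16 h at 37C. Viability read by CellTiter-Glo luminescence after 30 min at room temperature in the same wells.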

Experiment [11] deals with Estrogen receptor (Homo sapiens) (UniProt P03372). The experiment is described as follows: qHTS assay to identify small molecule agonists of the estrogen receptor alpha (ER-alpha) signaling pathway in the presence of an antagonist (AID 1259383; calls by dose curve; further: top concentration of the series differs between compounds; nearly all actives have a fitted effect of over 15% in size). The procedure, abridged: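 VM7Luc4E2 cells express endogenous full-length ER-alpha with an ERE-luciferase reporter and were hormone-deprived for 5 days. Compounds at 15 concentrations were added with 10.0nM ICI-182,780 for 22hr at 37C. Luminescence was read with ONE-Glo.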
Estrogen receptor (Homo sapiens), sequence (P03372 whole entry, looked up): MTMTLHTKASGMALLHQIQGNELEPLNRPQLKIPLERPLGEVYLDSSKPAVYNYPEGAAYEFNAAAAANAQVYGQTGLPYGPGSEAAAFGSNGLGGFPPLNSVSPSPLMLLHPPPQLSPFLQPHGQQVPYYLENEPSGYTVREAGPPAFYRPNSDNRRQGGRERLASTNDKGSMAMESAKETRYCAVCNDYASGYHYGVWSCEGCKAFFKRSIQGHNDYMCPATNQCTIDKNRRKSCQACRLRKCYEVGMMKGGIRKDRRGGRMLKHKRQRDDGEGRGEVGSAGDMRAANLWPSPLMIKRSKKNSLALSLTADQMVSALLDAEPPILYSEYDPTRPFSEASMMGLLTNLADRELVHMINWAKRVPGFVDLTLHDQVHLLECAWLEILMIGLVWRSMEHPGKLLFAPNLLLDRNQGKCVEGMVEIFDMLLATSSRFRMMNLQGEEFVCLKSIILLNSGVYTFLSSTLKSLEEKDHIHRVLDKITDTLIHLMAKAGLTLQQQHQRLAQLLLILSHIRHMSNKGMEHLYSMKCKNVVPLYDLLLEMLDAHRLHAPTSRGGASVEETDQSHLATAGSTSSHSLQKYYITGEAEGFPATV

The nature of experiment [12]: qHTS assay to identify small molecule agonists or antagonists of the thyroid stimulating hormone receptor (TSHR) signaling pathway - wild type cell line counter screen (AID 1259384; calls by dose curve). The procedure, abridged: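 Wild-type Hek293 cells, 800/well, 18 h at 37C, then compound with Ro20-1724 for 30 min RT. cAMP by HTRF (cAMP-d2/anti-cAMP cryptate), 1 h RT, fluorescence read. 15 concentrations, triplicates.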

In experiment [13] the target is Thyrotropin receptor (Homo sapiens) (UniProt P16473). Briefly: qHTS assay to identify small molecule antagonists of the thyroid stimulating hormone receptor (TSHR) signaling pathway (AID 1259385; calls by dose curve; further: nearly all actives have a fitted effect of over 20% in size). The method in brief: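 TSHR-HEK293 cells (800/well) plated 18 h, then compounds with Ro20-1724 and TSH at 1.5 ng/mL final, 30 min at room temperature. cAMP quantified by HTRF (cAMP-d2/anti-cAMP-cryptate, 1 h); 15 concentrations in triplicate.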
Thyrotropin receptor (Homo sapiens), sequence (P16473 whole entry, looked up): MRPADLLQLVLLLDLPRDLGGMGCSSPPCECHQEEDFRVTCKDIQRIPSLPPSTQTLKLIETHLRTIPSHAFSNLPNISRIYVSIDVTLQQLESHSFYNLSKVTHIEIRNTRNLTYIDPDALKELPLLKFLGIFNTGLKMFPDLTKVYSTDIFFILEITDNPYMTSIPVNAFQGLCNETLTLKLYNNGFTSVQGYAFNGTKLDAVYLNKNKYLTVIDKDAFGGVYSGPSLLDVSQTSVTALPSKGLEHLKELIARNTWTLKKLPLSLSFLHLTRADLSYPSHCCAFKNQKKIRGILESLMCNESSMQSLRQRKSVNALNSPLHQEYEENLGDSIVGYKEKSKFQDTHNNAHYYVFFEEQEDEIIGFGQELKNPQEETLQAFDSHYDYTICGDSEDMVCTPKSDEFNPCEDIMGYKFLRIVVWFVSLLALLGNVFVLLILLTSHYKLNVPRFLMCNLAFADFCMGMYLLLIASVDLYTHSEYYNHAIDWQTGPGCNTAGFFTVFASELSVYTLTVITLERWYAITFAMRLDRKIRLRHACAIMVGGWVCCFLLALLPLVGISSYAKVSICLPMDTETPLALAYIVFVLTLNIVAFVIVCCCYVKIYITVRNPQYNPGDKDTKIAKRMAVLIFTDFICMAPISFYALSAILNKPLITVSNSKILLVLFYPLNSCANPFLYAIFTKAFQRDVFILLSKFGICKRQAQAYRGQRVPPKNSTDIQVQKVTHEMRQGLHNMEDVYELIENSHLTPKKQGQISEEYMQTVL

Experiment [14] in a line: qHTS assay to identify small molecule agonists of the estrogen receptor alpha (ER-alpha) signaling pathway in the presence of an antagonist - cell viability counter screen (AID 1259386).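 Further: series mostly up to about 92 µM; cells exposed to compounds for 22 h at 37 °C before the viability read; nearly all actives have a fitted effect of over 30% in size.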 The procedure, abridged: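 Cell viability in VM7Luc4E2 cells (endogenous full-length ER-alpha) measured by CellTiter-Fluor fluorescence in the same wells as the luciferase screen. Cells pre-cultured 5 days in charcoal-stripped serum, then treated 22 h with compounds at 15 concentrations plus 10.0nM ICI-182,780.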

The target of experiment [15] is Progesterone receptor (Homo sapiens) (UniProt P06401). The experiment is described as follows: qHTS assay to identify small molecule agonists of the progesterone receptor (PR) signaling pathway (AID 1346784; calls by dose curve; further: nearly all actives have a fitted effect of over 30% in size). The procedure, abridged: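 Agonist qHTS: compounds pinned onto 3,000 PR-UAS-bla HEK 293T cells per well in charcoal-stripped serum medium, 16hr at 37C, then beta-lactamase activity measured by LiveBLAzer FRET fluorescence after 2 hours at room temperature.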
Progesterone receptor (Homo sapiens), sequence (P06401 whole entry, looked up): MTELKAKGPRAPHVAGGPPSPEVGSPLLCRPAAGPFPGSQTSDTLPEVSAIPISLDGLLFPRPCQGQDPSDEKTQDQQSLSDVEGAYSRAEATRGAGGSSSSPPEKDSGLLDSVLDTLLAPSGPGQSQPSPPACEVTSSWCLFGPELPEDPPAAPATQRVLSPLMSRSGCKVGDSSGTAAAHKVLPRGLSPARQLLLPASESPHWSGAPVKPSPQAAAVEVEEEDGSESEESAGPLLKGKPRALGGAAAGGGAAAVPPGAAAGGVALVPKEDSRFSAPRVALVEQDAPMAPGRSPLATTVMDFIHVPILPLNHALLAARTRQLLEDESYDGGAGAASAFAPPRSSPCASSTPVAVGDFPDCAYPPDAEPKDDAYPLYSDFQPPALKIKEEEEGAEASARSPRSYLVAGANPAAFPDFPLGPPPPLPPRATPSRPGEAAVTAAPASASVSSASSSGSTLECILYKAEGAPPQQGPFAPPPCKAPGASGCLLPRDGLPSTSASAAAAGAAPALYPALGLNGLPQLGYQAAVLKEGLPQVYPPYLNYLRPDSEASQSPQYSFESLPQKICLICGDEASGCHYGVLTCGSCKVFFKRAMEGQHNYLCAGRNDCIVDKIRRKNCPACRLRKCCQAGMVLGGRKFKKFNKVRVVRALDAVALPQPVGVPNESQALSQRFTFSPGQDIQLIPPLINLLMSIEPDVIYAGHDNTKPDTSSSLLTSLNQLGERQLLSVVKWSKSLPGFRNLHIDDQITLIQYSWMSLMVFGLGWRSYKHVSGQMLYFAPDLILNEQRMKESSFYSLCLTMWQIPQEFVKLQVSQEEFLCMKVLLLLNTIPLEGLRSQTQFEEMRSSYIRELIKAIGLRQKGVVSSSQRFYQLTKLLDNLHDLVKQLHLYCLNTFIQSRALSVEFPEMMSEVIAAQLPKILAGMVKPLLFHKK

Experiment [16] has the same target. The experiment is described as follows: qHTS assay to identify small molecule antagonists of the progesterone receptor (PR) signaling pathway (AID 1346795; active means well fitted inhibition curve with a large enough effect in the signal ratio in the repeat runs, not every such curve was filed as active; the % refers to the signal ratio; further: potency means the concentration at half of the fitted maximal effect). The procedure, abridged: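 Antagonist mode with agonist R5020 at 1 nM final and 16 hr incubation at 37C. Reporter was beta-lactamase driven by UAS in HEK293T (PR-UAS-bla), 2% charcoal-stripped serum; signal from LiveBLAzer FRET substrate, 2 hr at room temperature.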

A short description of experiment [17]: qHTS assay to identify small molecule antagonists of the progesterone receptor (PR) signaling pathway - cell viability counter screen (AID 1346798). Further: series mostly up to about 92 µM; nearly all actives have a fitted effect of over 50% in size. The procedure, abridged: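 Cytotoxicity read as CellTiter-Glo luminescence (30 min, room temperature) in the same wells as the beta-lactamase readout. HEK293T PR-UAS-bla cells in charcoal-stripped 2% FBS received compound and R5020, then 16 h at 37C, 5% CO2.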

The nature of experiment [18]: qHTS assay to identify small molecule agonists of the progesterone receptor (PR) signaling pathway - cell viability counter screen (AID 1346799; calls by dose curve; further: nearly all actives have a fitted effect of over 45% in size). The method in brief: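 Cytotoxicity measured by CellTiter-Glo luminescence (30 min, RT) in the same wells as the PR beta-lactamase agonist read. Those HEK293T cells had 16 h compound treatment at 37 C in 2% charcoal-stripped FBS medium.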

Experiment [19] is described as follows: qHTS assay to identify small molecule agonists of the sonic hedgehog signaling (Shh) pathway (AID 1259368; calls by dose curve;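 further: NIH/3T3-derived 3T3Gli1-Luc cells carrying a stable Gli1-driven firefly luciferase reporter; series mostly up to about 92 µM; nearly all actives have a fitted effect of over 15% in size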). The procedure, abridged: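 NIH/3T3-derived 3T3Gli1-Luc cells with stably integrated Gli1-driven firefly luciferase, 2,000 cells/well, compounds added after 4 hr. Incubated 24 hr at 37C, 5% CO2; luminescence read after 30 min with luciferase reagent at room temperature.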
On the % scale 0 is the no-effect control and ±100 the full control effect.

Estrogen receptor beta (Homo sapiens), sequence (Q92731 whole entry, looked up): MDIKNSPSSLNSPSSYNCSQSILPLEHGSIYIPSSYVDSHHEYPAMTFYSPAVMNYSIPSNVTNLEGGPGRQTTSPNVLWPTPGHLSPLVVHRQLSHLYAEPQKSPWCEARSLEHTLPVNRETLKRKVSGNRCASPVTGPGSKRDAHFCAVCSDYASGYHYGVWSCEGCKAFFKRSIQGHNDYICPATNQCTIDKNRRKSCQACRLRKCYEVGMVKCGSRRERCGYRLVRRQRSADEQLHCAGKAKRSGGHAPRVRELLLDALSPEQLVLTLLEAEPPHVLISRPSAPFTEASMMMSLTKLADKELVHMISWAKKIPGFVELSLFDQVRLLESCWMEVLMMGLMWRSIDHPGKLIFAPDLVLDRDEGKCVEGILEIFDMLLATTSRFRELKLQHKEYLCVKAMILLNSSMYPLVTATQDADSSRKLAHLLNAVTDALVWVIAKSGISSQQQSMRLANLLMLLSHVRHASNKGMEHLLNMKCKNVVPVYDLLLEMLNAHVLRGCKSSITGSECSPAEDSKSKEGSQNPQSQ

For `CC(=O)CC(=O)OC(C)(C)C`, the compound was classed as inactive in experiment [1], in [2], in experiment [3], in [7], in [8] and in [9]. In addition, the compound was classed as inactive in [10], in [12], in [13], in experiment [14], in [17] and in experiment [18]. The Potency result in [4], in experiment [5], in experiment [6], in experiment [11], in experiment [15] and in experiment [16] was “inactive” each time.
In the case of `O=[N+]([O-])c1c(Cl)cc(Cl)cc1Cl`, the compound was called inactive in experiment [1], in experiment [2], in experiment [19], in experiment [7], in experiment [8] and in [10]. In addition, the result in experiment [14], in experiment [17] and in [18] was inactive. For the same compound, the Potency entry in experiment [4], in experiment [5], in experiment [6], in experiment [15] and in experiment [16] was “inactive” each time.
Take `CCC(C(=O)OCCN1CCOC(c2ccccc2)C1C)c1ccccc1` (configuration not stated): the outcome in experiment [1], in [19], in experiment [7], in experiment [10], in [12] and in experiment [13] was inactive. In addition, the outcome in [14] was inactive. Moreover, the Potency result in experiment [11] and in [15] was “inactive” throughout. In addition, the Potency in experiment [16] is 23.7 µM (active).
Regarding `CCCCCCCCCCCCCCCCCC#N`, the compound was called inactive in experiment [1], in experiment [2], in experiment [3], in experiment [19], in [7] and in experiment [8]. Also, the outcome in [10], in experiment [12], in experiment [13], in [14] and in [18] was inactive. The Potency result in [4], in [5], in [6], in experiment [11], in [15] and in experiment [16] was “inactive” in each case.
In the case of `CCC(C)OC(C)CC` (configuration not stated), the result in [1], in experiment [3], in [19], in experiment [7], in experiment [9] and in experiment [10] was inactive. Besides, the compound was called inactive in experiment [12], in [13], in experiment [14] and in experiment [17]. Besides, the Potency entry in experiment [4], in experiment [5] and in experiment [15] was “inactive” in each case. The Potency in experiment [6] was 28.3 µM (active).
As to `CCC(=O)c1c(O)cc(O)cc1O`, the outcome in experiment [1], in experiment [2], in [3], in [19], in [7] and in [9] was inactive. In addition, the compound was called inactive in [10], in [13], in experiment [14], in experiment [17] and in experiment [18]. Also, the Potency result in experiment [4], in experiment [6], in experiment [11] and in experiment [15] was “inactive” each time.
Take `O=C(NCN1CCOCC1)c1cnccn1`: the outcome in experiment [1], in [3], in experiment [7], in [8], in [9] and in experiment [10] was inactive. The result in [14], in experiment [17] and in experiment [18] was inactive. Also, the Potency entry in experiment [4], in experiment [11], in experiment [15] and in [16] was “inactive” each time.
For `COP(=O)(O)OP(=O)(O)OC`, the result in experiment [1], in experiment [2], in experiment [3], in experiment [19], in experiment [7] and in experiment [8] was inactive. Also, the compound was classed as inactive in [10], in [12], in [13] and in experiment [17]. Besides, the Potency result in [4], in experiment [5], in experiment [6], in [11], in [15] and in experiment [16] was “inactive” in each case.
Take `[O]=[Mo](=[O])=[O]`: the activity change, negative = cytotoxicity in [1] is 3.01% [at 19 µM]; in experiment [7], 2.34% [at 19 µM]; in [8], 3.4% [at 19 µM]; in experiment [10], -3.58% [at 19 µM]; in experiment [14], -0.317% [at 19 µM]; in experiment [17], 2.8% [at 18.9 µM]. In addition, the activity change, negative = cytotoxicity in [18] was 7.88% [at 19 µM]. The results for the viability change, negative = cytotoxic in [2] and in experiment [3] were 1.33% [at 19 µM] and 0.3% [at 19 µM], respectively. Also, in [19], the activity change was -1.33% [at 18.9 µM]. Further, the activity change, negative = inhibition in experiment [4] is -0.431% [at 19 µM]; in experiment [13], 4.59% [at 19 µM]; in experiment [16], 2.07% [at 18.9 µM]. Also, in experiment [6], the activity, negative = inhibition is 0.823% [at 19 µM]. For the same compound, the activation in [15] was 1.92% [at 19 µM].

Values taken from PubChem BioAssay (Tox21).
